We go through 12 molecules from the supplement of paper PMC6522484.

The structures appear in SMILES notation. ± gives the standard deviation of the averaged measurements.

For assay [1], the system named is DLD1. Briefly: cell viability (CellTiter-Glo) relative to plate median (fraction of plate median); higher = more viable cells. As to conditions: 5 µM; treatment time 24 h; reporter: 7TFP. The method in brief:
(§1)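 Luminescence, normalised well by well to the plate median, is tabulated as a mean of independent replicates. There were two replicates, run on colorectal cancer lines stably transduced with lentiviral TCF/Wnt firefly luciferase reporters and dosed with library compounds at a final 5 µM for 24 h. Readouts were firefly luciferase or CellTiterGlo on parallel plates.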
(ATP-based viability assays read luminescence as a measure of living cells.)

The subject of assay [2] is HCT116. The assay is described as above. Particulars: 5 µM; treatment time 24 h; reporter: TCF4/Wnt. In a few lines:
as §1

In assay [3] the test system is SW480. The description is as above. Particulars: 5 µM; treatment time 24 h; reporter: 7TFP. The method in brief:
as §1

Assay [4] deals with DLD1. Briefly: TCF/Wnt firefly luciferase reporter signal relative to plate median (fraction of plate median); higher = higher Wnt reporter signal. As to conditions: 5 µM; treatment time 24 h; reporter: 7TFP. In a few lines:
as §1
For orientation: A reporter such as luciferase makes a cellular process visible.

Assay [5] has as its system SW480. The description is as above. Particulars: 5 µM; treatment time 24 h; reporter: 7TFP. The method in brief: as §1

Turning to `N[C@@H](Cc1ccc(N(CCCl)CCCl)cc1)C(=O)O`, the values for the cell viability in assay [1], in assay [2] and in assay [3] were 1.01 ± 0.17, 1.02 ± 0.04 and 1 ± 0.04, respectively. Moreover, the “TCF/Wnt firefly luciferase reporter signal” value in assay [4] turned out to be 0.986 ± 0.0057; in assay [5], 0.936 ± 0.081.

For `Cc1ccc(/N=C/N(C)/C=N/c2ccc(C)cc2C)c(C)c1`, the cell viability stood at 1.01 ± 0.021 in assay [1], 0.988 ± 0.074 in assay [2] and 0.975 ± 0.036 in assay [3]. Further, the “TCF/Wnt firefly luciferase reporter signal” value in assay [4] came out at 1.1 ± 0.057; in assay [5], 0.927 ± 0.12.

For the molecule `COc1ccc(C(=O)O[C@H]2CC[C@@]3(C)[C@@H]4CC[C@H]5[C@]6(O)C[C@H](O)[C@@]7(O)[C@@H](CN8C[C@@H](C)CC[C@H]8[C@@]7(C)O)[C@]6(O)C[C@@]53O[C@]24O)cc1OC`, the figures for the cell viability in assay [1], in assay [2] and in assay [3] were 0.98 ± 0.043, 0.942 ± 0.083 and 1.02 ± 0.099, respectively. Moreover, the “TCF/Wnt firefly luciferase reporter signal” value in assay [4] turned out to be 1.03 ± 0.14; in assay [5] it was 1.05 ± 0.087.

`CN1C(=O)CCS(=O)(=O)C1c1ccc(Cl)cc1` (stereo not given): the figures for the cell viability in assay [1], in assay [2] and in assay [3] were 1.01 ± 0.033, 1.02 ± 0.014 and 0.946 ± 0.15, respectively. The “TCF/Wnt firefly luciferase reporter signal” value in assay [4] came out at 0.984 ± 0.023; in assay [5], 1.04 ± 0.093.

As for `O=[N+]([O-])O[C@@H]1CO[C@H]2[C@@H]1OC[C@@H]2O`, the cell viability amounted to 0.98 ± 0.018 in assay [1], 1.06 ± 0.028 in assay [2] and 1.02 ± 0.03 in assay [3]. The “TCF/Wnt firefly luciferase reporter signal” value in assay [4] came out at 0.989 ± 0.28; in assay [5], 0.915 ± 0.12.

For the molecule `OC1CCCCC1N1CCC(c2ccccc2)CC1` (stereo not given), the cell viability is 0.98 ± 0.0042 in assay [1], 0.922 ± 0.069 in assay [2] and 1.04 ± 0.021 in assay [3]. Moreover, the “TCF/Wnt firefly luciferase reporter signal” value was determined as 0.867 ± 0.1 in assay [4] and 0.92 ± 0.022 in assay [5].

`C[C@H]1CC[C@]2(NC1)O[C@H]1C[C@H]3[C@@H]4CC[C@H]5C[C@@H](O)CC[C@]5(C)[C@H]4CC[C@]3(C)[C@H]1[C@@H]2C`: the cell viability in assay [1] was found to be 0.956 ± 0.076; in assay [2], 1.01 ± 0.052; in assay [3], 0.988 ± 0.06. Further, the “TCF/Wnt firefly luciferase reporter signal” value is 1.03 ± 0.035 in assay [4] and 1.09 ± 0.057 in assay [5].

Regarding `COc1cc2c(c(OC)c1OC)-c1ccc(OC)c(=O)cc1[C@@H](NC(C)=O)CC2`, the values for the cell viability in assay [1], in assay [2] and in assay [3] were 1.1 ± 0.057, 0.636 ± 0.016 and 1.22 ± 0.099, respectively. In addition, the “TCF/Wnt firefly luciferase reporter signal” value in assay [4] was 0.77 ± 0.22; in assay [5], 0.802 ± 0.13.

`C[C@@H]1C[C@H](C)C[C@H](C)[C@@H](O)CC(=O)O[C@H]([C@@H]2CCC[C@H]2C(=O)O)C/C=C/C=C(/C#N)[C@H](O)[C@@H](C)C1` [Borrelidin]: the cell viability in assay [1] was 0.894 ± 0.067; in assay [2], 0.817 ± 0.18; in assay [3], 1.01 ± 0.02. Also, the “TCF/Wnt firefly luciferase reporter signal” value is 0.989 ± 0.059 in assay [4] and 1.06 ± 0.095 in assay [5].

Take `CCC(C)C(=O)O[C@@H]1C[C@@]2(C)[C@H](c3ccoc3)OC(=O)CC23OC2(C)O[C@]14[C@]1(C)[C@@H](CC(=O)OC)C5(C)CC1(O)[C@](O)(C5OC(=O)C1(C)OC1C)[C@@H](OC(C)=O)[C@]34O2` (stereo not given in full): the cell viability amounted to 0.972 ± 0.027 in assay [1], 0.961 ± 0.11 in assay [2] and 1 ± 0.013 in assay [3]. The “TCF/Wnt firefly luciferase reporter signal” value in assay [4] came out at 1.04 ± 0.014; in assay [5], 0.928 ± 0.19.

For `Cc1cc(O)ccc1Cl`, the figures for the cell viability in assay [1], in assay [2] and in assay [3] were 1.04 ± 0.035, 0.994 ± 0.023 and 1.02 ± 0.028, respectively. In addition, the “TCF/Wnt firefly luciferase reporter signal” value in assay [4] amounted to 0.941 ± 0.015; in assay [5], 0.834 ± 0.069.

`Cl[C@H]1[C@H](Cl)[C@@H](Cl)[C@@H](Cl)[C@H](Cl)[C@H]1Cl`: the cell viability in assay [1] stood at 1.05 ± 0.014; in assay [2], 1.035 ± 0.0071; in assay [3], 1.04 ± 0.042. Further, the “TCF/Wnt firefly luciferase reporter signal” value in assay [4] worked out at 1.05 ± 0.05; in assay [5] it was 1.15 ± 0.05.
